Test results taken from PubChem BioAssay (NCATS).
Results filed as inconclusive are left out. Entries that show only a call come without a potency. The source made the active and inactive calls. The call rests on the fitted dose curve; in most records, active means well fitted inhibition curve with a large enough effect; inconclusive means small, poorly fitted or top-dose-only effect; inactive means flat fitted curve, though single readings scatter. Non-standard residues stand in square brackets, D forms with d. Residues, ends and D or L forms follow the SMILES beside them. *: point of attachment. Nva = CCC[C@H](N)C(=O)O; Cbz = O=C(OCc1ccccc1)*

Test system: MCC-13
Assay: qHTS assay to identify novel small-molecules to repurpose for Merkel cell carcinoma treatment (AID 1296009); further: nearly all actives have a fitted effect of over 60% in size
Details: MCC and control cell lines, CellTiter-Glo viability, 72 h; series mostly up to 46 µM
Method in brief: (§1)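 Cells exposed to NPC (8-point) and MIPE (11-point) compound dilutions for 72 hr at 37 degree celsius; viability read by CellTiter-Glo luminescence, normalized to no-cell and DMSO in-plate controls.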
Potency means the concentration at half of the fitted maximal effect.

Structure (SMILES)	Potency
CC(C)(C)[N+]([O-])=Cc1ccc(S(=O)(=O)O)cc1S(=O)(=O)O	inactive
Nc1cccc2c1C(=O)N(C1CCC(=O)NC1=O)C2=O (centres undefined)	inactive
CC(C)OC(=O)[C@H](C)N[P@](=O)(OC[C@H]1O[C@@H](n2ccc(=O)[nH]c2=O)[C@](C)(F)[C@H]1O)Oc1ccccc1	inactive
NC[C@H]1O[C@H](O[C@H]2[C@@H](O)[C@@H](O[C@H]3O[C@H](CO)[C@@H](O)[C@H](N)[C@@H]3O)[C@H](N)C[C@@H]2N)[C@H](N)C[C@H]1O	inactive

Test system: MCC-26
Assay: as above
Details: MCC and control cell lines, CellTiter-Glo viability, 72 h; series mostly up to 46 µM
Method in brief: as §1

Structure (SMILES)	Potency
CON=C(C(=O)N[C@@H]1C(=O)N2C(C(=O)O)=C(Cn3ccc(=N)n3CCO)CS[C@H]12)c1csc(N)n1	inactive
O=C(O)C=Cc1ccc(Cn2ccnc2)cc1	inactive
NC(=O)c1ncn([C@@H]2O[C@H](CO)[C@@H](O)[C@@H]2O)c1O	inactive
OCCN1C[C@H](O)[C@@H](O)[C@H](O)[C@@H]1CO	inactive
c1ccc(CNc2nc(NCc3ccccc3)c3ccccc3n2)cc1	inactive
CCC[C@@H](C=O)NC(=O)[C@H](CC(C)C)NC(=O)[C@H](CC(C)C)NC(=O)OCc1ccccc1 (Cbz-Leu-Leu-[Nva]-aldehyde)	3.32 µM (active)
COC(=O)C1C2CC3c4[nH]c5cc(OC)ccc5c4CCN3CC2CC(OC(=O)c2cc(OC)c(OC)c(OC)c2)C1OC (centres undefined)	inactive
C=C[C@@H]1CN2CCC1C[C@H]2[C@H](O)c1ccnc2ccc(OC)cc12 (some centres undefined)	inactive
CC(=CC(=O)Nc1ccccc1C(=O)O)c1ccc2ccccc2c1	inactive
C=C1C[C@@]2(O)O[C@@]3(C[C@H]2C(C)C)[C@H](C)CC[C@H]13	inactive
